Reference: ChEMBL document CHEMBL4513216, “Probing the Open Global Health Chemical Diversity Library for Multistage-Active Starting Points for Next-Generation Antimalarials” (ACS Infect Dis, 2020)
Out of some 69,000 compounds screened, about 8,600 (12%) showed an effect of 50% or more. The full list was thinned out, with strong results kept by preference.

What follows are compounds tested on Plasmodium berghei (assay: Screen against P. berghei liver stage (PbLuc), transformed with Luciferase, at 10uM). Details: tested at 10 uM.
Format: functional, HepG2

First: Fc1ccc(CN2CCOCC3(CCN(Cc4nccs4)C3)C2)cc1 (configuration not stated)
Second: Cc1ccc(=O)n(CC2(O)CCN(Cc3cccs3)CC2)n1
The INHIBITION of the first is higher: 7.24% for the first, -20.2% for the second.

Compared with CCCc1nnc(NCCc2noc(C3CCC3)n2)o1, Cc1cc(C)n(CCC(=O)N2CCC(c3nc(C)no3)CC2)n1 is higher in INHIBITION: 12.7% for the first, 47.4% for the second.

Going from CC(C)C(=O)NCCNC(=O)CCOc1cccc(F)c1 to Cc1cccnc1NCCNc1cc(C(C)C)nc2ccnn12, the INHIBITION falls from 48.45% to 43.9%.

Compared with CCc1cc(NC2CCC(O)CC2)n2nc(C)c(C)c2n1 (configuration not stated), Cc1cc(C)n(CC2CCCN2C(=O)c2ccc(NC3CC3)nc2)n1 (configuration not stated) is lower in INHIBITION: 25.1% for the first, -5.07% for the second.

First: CC(C)CN1CCC(N2CCC(C(=O)N(C)C)CC2)CC1
Second: CC(CN1CC[C@@H]2CCCC[C@@H]2C1)n1cnc2ccccc21 (some centres not stated)
The INHIBITION of the first is higher: 18.6% for the first, 3.58% for the second.

Going from COc1ccc(OC2CCN(C(=O)CCc3n[nH]c(C)n3)CC2)cc1 to COc1ccc(CN2CCCC2)cc1Oc1ccc(NC(C)=O)cc1, the INHIBITION falls from -4.23% to -5.47%.

First: CN(C)CCOCC1CN(C(=O)c2ccsc2)Cc2ccnn2C1 (configuration not stated)
Second: COc1nn(C)cc1C(=O)N1CCC(c2ccccc2)C1 (configuration not stated)
The INHIBITION of the first is lower: -10.3% for the first, 11.8% for the second.

Compared with CS(=O)(=O)c1ccc(NCc2ccc(F)cc2)cn1, Cc1cnc2c(c1NCc1ccc(F)cc1)c(=O)n(C)c(=O)n2C is higher in INHIBITION: -32.7% for the first, 51.2% for the second.

First: Cc1cnc2c(c1NCc1ccncc1)c(=O)n(C)c(=O)n2C
Second: Cc1cnc2c(c1NCc1cccnc1)c(=O)n(C)c(=O)n2C
The INHIBITION of the first is lower: -14.6% for the first, 71.8% for the second.

First: Cc1cnc2n(c1=O)C(CC(=O)NCc1cccs1)CS2 (configuration not stated)
Second: Cc1cnc2n(c1=O)C(CC(=O)NCc1cccnc1)CS2 (configuration not stated)
The INHIBITION of the first is lower: 6.09% for the first, 40.9% for the second.

First: Cc1cnc2c(c1NCc1ccc3c(c1)OCO3)c(=O)n(C)c(=O)n2C
Second: Cc1cnc2c(c1NCc1cccs1)c(=O)n(C)c(=O)n2C
The INHIBITION of the first is higher: 73.3% for the first, 54.1% for the second.

First: Cc1cc(NC(=O)Cc2ccc3c(c2)OCO3)n(C)n1
Second: Cc1nn(C)c(N2CCOCC2)c1CNCc1ccc2c(c1)OCO2
The INHIBITION of the first is higher: 13.2% for the first, 7.67% for the second.

Going from Cc1cnc2c(c1NCc1ccccn1)c(=O)n(C)c(=O)n2C to CCc1cnc2c(c1Nc1ccccc1OC)c(=O)n(C)c(=O)n2C, the INHIBITION rises from 8.31% to 15.4%.

Compared with Cc1cnc(N2CCC3(CC2)COCCN(C(C)C)C3)nc1, Cc1cnc(N2C[C@H]3CCN(CC4CC4)C[C@H]3C2)nc1 is lower in INHIBITION: 12.2% for the first, -21.7% for the second.

Compared with O=c1cnc2ccccc2n1CCCn1ccnc1, Cc1nccn1-c1ccc(=O)n(CCNC(=O)Cc2ccccc2)n1 is lower in INHIBITION: 34% for the first, 13.8% for the second.

Going from Cc1cc(NCCNc2ncccc2C)n2nc(C)cc2n1 to Cc1cc2nc(C(C)C)cc(NCCNc3ncccc3C)n2n1, the INHIBITION rises from 16% to 64.2%.

Going from CNC(=O)Cc1ccc(-n2ccnc2-c2ccc(C(=O)O)s2)cc1 to COc1cc(-n2ccnc2-c2ccc(C(=O)O)s2)ccc1NC(C)=O, the INHIBITION falls from 51.2% to 17.5%.

Going from O=C(O)Cc1cccc(-n2ccnc2-c2ccc(Cl)s2)c1 to O=C(O)Cc1cccc(-n2ccnc2-c2ccc(F)c(Cl)c2)c1, the INHIBITION falls from 53.3% to -10.5%.

Going from Cc1cccc(-c2nccn2-c2cccc(CC(=O)O)c2)n1 to NC(=O)c1ccc2c(c1)nc1n2CCN(Cc2ccccc2)C1, the INHIBITION rises from 11.9% to 16.6%.

Going from CCn1c(C)nnc1SCCNC(=O)c1sc(C(C)C)nc1C to CC(C)n1cnnc1CNC(=O)c1cnc2ccccc2n1, the INHIBITION rises from -12.1% to -4.73%.

Compared with Cc1cncc(C(=O)N2CCc3ncc(Cn4cccn4)n3CC2)c1, NC(=O)c1ccc2c(c1)nc1n2CCN(Cc2cccnc2)C1 is higher in INHIBITION: 10.5% for the first, 54% for the second.

First: Cc1cc(C)c2cc(C(=O)N3CCNC(=O)C3)[nH]c2c1
Second: CCOc1ccc2cc(C(=O)N3CCn4c(CC)nnc4C3)[nH]c2c1
The INHIBITION of the first is higher: 14.3% for the first, 0.411% for the second.

Compared with CNC(=O)C1(CCCc2ccccn2)CN(Cc2scnc2C)C1, Cc1ncc2c(n1)CN(CCCc1ccccc1)CC2 is lower in INHIBITION: 30.4% for the first, -21.8% for the second.

Going from Cc1cccc(C)c1Nc1noc2c1CN(C(=O)c1c[nH]nc1C)CC2 to Cc1ccc(C2c3c(n[nH]c3C)N=C3COC(=O)C32)cc1C (configuration not stated), the INHIBITION rises from 18.34% to 55.3%.

Going from O=C(c1ccccc1F)N1CC2(CCNCC2)c2cc(Cl)ccc21 to O=C(c1ccco1)N1CC2(CCNCC2)c2cc(Cl)ccc21, the INHIBITION rises from -27% to 51.9%.

First: O=C([C@@H]1CSCN1)N1CC2(CCNCC2)c2cc(Cl)ccc21
Second: O=C([C@H]1CCCN1)N1CC2(CCNCC2)c2cc(Cl)ccc21
The INHIBITION of the first is lower: 38.5% for the first, 58.3% for the second.

Compared with O=C(c1ccncc1)N1CC2(CCNCC2)c2cc(Cl)ccc21, CC(=O)N1CC2(CCNCC2)c2cc(Cl)ccc21 is higher in INHIBITION: 5.04% for the first, 14.9% for the second.

Going from NC(=O)N1CC2(CCNCC2)c2cc(Cl)ccc21 to CN(C)C(=O)N1CC2(CCNCC2)c2cc(Cl)ccc21, the INHIBITION rises from 19.1% to 83.5%.

Going from CN(C)C(=O)N1CC2(CCNCC2)c2cc(F)ccc21 to Cc1ccccc1C1(C(=O)NCCN2CCCC(C)C2)CCOCC1 (configuration not stated), the INHIBITION rises from -15.5% to 49.8%.

Compared with Cn1ccnc1CN1CCOC(Cn2cccn2)C1 (configuration not stated), CCN(CC1CN(Cc2nccn2CC)CCO1)c1cccnn1 (configuration not stated) is higher in INHIBITION: 7.08% for the first, 41.4% for the second.

First: CNc1nc2cn(CCc3ccc(Cl)cc3)c(=O)c-2c[nH]1
Second: CSc1nc(N)c2c(n1)N=C1COC(=O)C1C2c1cccc(Cl)c1 (configuration not stated)
The INHIBITION of the first is lower: -15.5% for the first, 15.9% for the second.

Compared with CN(C)c1cc(CNC(=O)c2ccc(Br)cc2F)ccn1, Cn1nccc1NC(=O)c1cccc(CN2C[C@H]3CC[C@@H](C2)N3)c1 is lower in INHIBITION: 16.8% for the first, 6.09% for the second.

Compared with NC(=O)c1ccc2c(c1)nc1n2CCN(Cc2ccco2)C1, Cc1ccc(Cl)c(NC(=O)c2cccc(CN3CC[C@H](O)C3)c2)c1 is higher in INHIBITION: -7.9% for the first, 43.9% for the second.

First: O=C(NCCCO)c1cc(-c2cc[nH]n2)n2ccccc12
Second: O=C(NCCN1CCOCC1)c1nc2ccccc2c(=O)[nH]1
The INHIBITION of the first is lower: 15.4% for the first, 45.7% for the second.

First: COc1ccc(C2c3c(n[nH]c3C)N=C3COC(=O)C32)cc1OC (configuration not stated)
Second: COc1ccc(OC)c(C2c3c(n[nH]c3C)N=C3COC(=O)C32)c1 (configuration not stated)
The INHIBITION of the first is higher: -2.37% for the first, -15% for the second.

Compared with CCOc1ccc(C2c3c(N)nc(SC)nc3N=C3COC(=O)C32)cc1 (configuration not stated), CCN(CC)c1ccc(C2c3c(n[nH]c3C)N=C3COC(=O)C32)cc1 (configuration not stated) is higher in INHIBITION: -44.5% for the first, 68.1% for the second.

First: Nc1ccc(-c2cnc(C3CCCN3)cn2)cn1 (configuration not stated)
Second: CC(=O)N1CCC(c2ccnc(Nc3cc(C(F)(F)F)ccn3)n2)C1 (configuration not stated)
The INHIBITION of the first is lower: -4.175% for the first, 2.55% for the second.

Compared with CC1COCCN1Cc1nc(-c2ccc(Br)s2)no1 (configuration not stated), CCN(CC1CN(Cc2nc(C3CC3)no2)CCO1)c1cccnn1 (configuration not stated) is higher in INHIBITION: -50.8% for the first, 87.6% for the second.

First: CCN1CCOC(CNCc2c(Cl)nc3ccccn23)C1 (configuration not stated)
Second: CCN(CC1CN(Cc2ncc(C)o2)CCO1)c1cccnn1 (configuration not stated)
The INHIBITION of the first is higher: -13.6% for the first, -17.4% for the second.

Going from NCC1Cc2cc(Oc3cc(F)c(CN4CCCC4)c(F)c3)ccc2O1 (configuration not stated) to Cc1cc(CN2CCCC2)cc(Oc2ccc3c(c2)CC(CN)O3)c1 (configuration not stated), the INHIBITION falls from 74% to 4.68%.

Compared with COc1ccc(CN2CCCC2)cc1Oc1ccc2c(c1)CC(CN)O2 (configuration not stated), COc1cc(CN2CCCC2)ccc1Oc1ccc2c(c1)CC(CN)O2 (configuration not stated) is higher in INHIBITION: -27% for the first, 69% for the second.

Compared with COc1c(F)cc(-c2cccc3c2OC(CN)C3)cc1F (configuration not stated), CCN(Cc1cccc(C(=O)Nc2cn(C)nn2)c1)[C@H]1COC[C@@H]1O is higher in INHIBITION: 27.6% for the first, 35.7% for the second.

Going from CN(C)C(=O)[C@H]1C[C@H]2OCC[C@H]2N(CCOc2ccc(Cl)cc2)C1 to CCn1cc(NC(=O)c2cccc(CN3C[C@@H](C)O[C@@H](C)C3)c2)nn1, the INHIBITION rises from 1.48% to 81.3%.

Going from Cc1nn(C)c(C)c1NC(=O)c1cccc(CN2C[C@H]3CC[C@@H](C2)N3)c1 to Cc1nn(C)c(C)c1NC(=O)c1cccc(CN2CC[C@H](O)C2)c1, the INHIBITION rises from 16% to 56.6%.

First: Cc1nn(C)c(C)c1NC(=O)c1cccc(CN2CCS(=O)(=O)CC2)c1
Second: CCCn1cc(NC(=O)c2cccc(CN3CC[C@H](O)C3)c2)nn1
The INHIBITION of the first is lower: 44.4% for the first, 65.6% for the second.

Compared with CCCn1cc(NC(=O)c2cccc(CN3CC=CC3)c2)nn1, CS(=O)(=O)N1CCN(c2ccc(Nc3ccccn3)nn2)CC1 is higher in INHIBITION: -57.5% for the first, 21.5% for the second.

Going from Cc1nc(Nc2ccccn2)cc(N2CCN(S(C)(=O)=O)CC2)n1 to Cc1ccc(Nc2cc(N3CCN(S(C)(=O)=O)CC3)nc(C)n2)cc1, the INHIBITION falls from 53.2% to -19.7%.

First: O=C1CCC2(CCC(NCc3cccnc3)CC2)N1Cc1ccccc1 (configuration not stated)
Second: CC(CN1CCC(c2ccccc2)CC1)n1cnc2ccccc21 (configuration not stated)
The INHIBITION of the first is lower: 48.2% for the first, 56.2% for the second.

Compared with CCn1cc(NC(=O)NCC(C)N(C)C2CC2)cn1 (configuration not stated), CCc1nc2n(n1)CC(NCCC(=O)Nc1cc(C)on1)CC2 (configuration not stated) is higher in INHIBITION: -62.8% for the first, 7.08% for the second.

Going from CC(CN1CCC(CCO)CC1)n1cnc2ccccc21 (configuration not stated) to CCN(CC1CN(CC2CCC2)CCO1)c1cccnn1 (configuration not stated), the INHIBITION rises from -0.217% to 62.8%.

First: CCCC(O)CN1CCC(=O)N(CCOC)Cc2cc3c(cc21)OCO3 (configuration not stated)
Second: COCCC(=O)N1CCn2cc(CN3CCN(C)CC3)nc2C1
The INHIBITION of the first is higher: 22.2% for the first, -17.2% for the second.

First: COCCN1CCCC1c1nccnc1Nc1nccs1 (configuration not stated)
Second: COCCN1CCCC1c1nccnc1Nc1ncc(C)s1 (configuration not stated)
The INHIBITION of the first is higher: 61.9% for the first, 8.53% for the second.

Going from COCCN1CCCC1c1nccnc1Nc1nc(C)cs1 (configuration not stated) to CCN(CC1CN(Cc2c(C)noc2C)CCO1)c1cccnn1 (configuration not stated), the INHIBITION rises from 16.9% to 44.9%.

Work on CCN(CC1CN(Cc2ncc[nH]2)CCO1)c1cccnn1 (configuration not stated) yielded an INHIBITION of 11.1%.
